# Sampled rows, rich in hits. Any-hit rate of the full collection: about 11%.
# HP1b chromo inh – blocks HP1-beta chromodomain binding to methylated histone tails | P83916 | AlphaScreen HP1-beta / biotin-H3K9me3 peptide binding | Potency, µM (titrated, usually from 114 µM), for the others: top-dose activity change, negative = inhibition, usual class: inhibitors | 0.56% of 390,000 active | AID 540317; note: nearly all actives have a fitted effect of over 70% in size
# Target sequence (P83916 whole entry, looked up): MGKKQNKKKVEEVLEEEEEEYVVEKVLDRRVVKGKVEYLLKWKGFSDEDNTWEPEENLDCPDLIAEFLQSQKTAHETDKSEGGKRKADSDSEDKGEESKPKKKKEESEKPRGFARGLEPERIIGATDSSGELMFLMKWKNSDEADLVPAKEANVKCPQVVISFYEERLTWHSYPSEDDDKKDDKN
#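 AlphaScreen: HP1-beta (50 nM) preformed 30 min with biotin-H3(1-18)K9me3 peptide (50 nM) in PBS pH 7.4, 0.01% Tween-20. Compound added for 30 min at RT, then streptavidin donor/nickel chelate acceptor beads (10 ug/mL) for 30 min.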
# JMJD2A Tudor inh – inhibitors of human JMJD2A Tudor domain | 4.4% of 390,000 active | AlphaScreen JMJD2A-Tudor / H3K4me3 peptide binding | O75164 | Potency, µM (series often up to 114 µM), for the others: top-dose activity change, negative = inhibition, usual class: inhibitors; note: % is set by controls: 0 for no effect and ±100 for the full control effect; nearly all actives have a fitted effect of over 50% in size
# L3MBTL1 inh – inhibitors of human L3MBTL1. AlphaScreen L3MBTL1–H3K9me1 peptide binding. Potency, µM (series often up to 57.1 µM), without a hit: top-dose activity, negative = inhibition, hits mostly inhibitors. 0.66% of 230,000 active; note: % is set by controls: 0 for no effect and ±100 for the full control effect; nearly all actives have a fitted effect of over 60% in size
#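 AlphaScreen proximity signal between nickel-chelate acceptor and streptavidin donor beads (final 10 ug/mL) reports binding of 50 nM L3MBTL1 to 75 nM biotin-H3 K9me1 peptide; complex incubated with compounds 30 min at room temperature; cefsulodin titration as control.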
# G9a block – inhibitors of human histone lysine methyltransferase G9a | Q96KQ7 | G9a H3K9 monomethylation, AlphaScreen, 2 h | Potency, µM (highest dose often 102 µM), without a hit: at the top dose activity, negative = inhibition, most hits filed as inhibitors | 8.8% of 350,000 active; note: % is set by controls: 0 for no effect and ±100 for the full control effect; nearly all actives have a fitted effect of over 75% in size
# Target sequence (Q96KQ7 913-1193 limits assumed): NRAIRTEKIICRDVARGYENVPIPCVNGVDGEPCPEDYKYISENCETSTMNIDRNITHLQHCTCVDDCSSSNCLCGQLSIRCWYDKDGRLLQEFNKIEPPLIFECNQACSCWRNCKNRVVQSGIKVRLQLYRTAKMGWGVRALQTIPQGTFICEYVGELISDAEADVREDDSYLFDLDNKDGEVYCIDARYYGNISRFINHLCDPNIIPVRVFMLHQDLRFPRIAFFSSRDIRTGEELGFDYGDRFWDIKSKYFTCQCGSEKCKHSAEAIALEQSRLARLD
#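 Enzyme 20 nM + cpd, 15 min RT; add b-H3K9 pep 500 nM / SAM 20 uM; 2 h RT; anti-H3K9me1 Ab 0.5 ug/mL + SA donor / anti-rabbit acceptor beads 20 ug/mL each, 10 min; AlphaScreen read.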
# BAZ2B inh – BAZ2B (human) inhibition; Q9UIF8; AlphaScreen BAZ2B-H3K14Ac peptide displacement; Potency, µM (titrated, usually from 114 µM), for the others: top-dose activity change, negative = inhibition, usual class: inhibitors; 4.4% of 360,000 active; AID 504333; note: % is set by controls: 0 for no effect and ±100 for the full control effect; nearly all actives have a fitted effect of over 60% in size
#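 Inhibition is scored as reduced AlphaScreen emission. The BAZ2B/b-H3(5-23)K14Ac complex (50 nM each) in PBS pH 7.4, 0.01% Tween-20 meets compound (up to 110 uM) for 30 min at RT before bead addition.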
# Numbers without * were called inactive; u = inconclusive; x = no result shown; [ ] = dose if it differs, or a comment. Calls come from the whole dose curve; as a rule, active = well fitted inhibition curve with a large enough effect; inconclusive = small, poorly fitted or top-dose-only effect; inactive = no such curve, though single readings can be large or run the other way. Potency is the fitted concentration of half-maximal effect.
SMILES,HP1b chromo inh,JMJD2A Tudor inh,L3MBTL1 inh,G9a block,BAZ2B inh
CCc1nc(Nc2cccc(F)c2)c2oc3ccccc3c2n1,10.4%,-9.6%,x,44.7µM*,u
CCOCCCNCc1ccc(Cl)cc1,u,1.12µM*,5.4%,11.2µM*,70.8µM*
CCn1c(=O)c(C(=O)CN2CCN(S(=O)(=O)c3ccc(C)cc3C)CC2)c(N)n(Cc2ccccc2)c1=O,23.6%,-21.4%,-5.5%,44.7µM*,-30.6%
Cc1ccc(-c2c(CN3CCN(c4cc(Cl)ccc4C)CC3)csc2C)cc1,31.3%,-22.7%,x,-33.5%[59 µM],u
Clc1ccc(-c2ccc(C=Nc3ccc(N4CCOCC4)cc3)o2)c(Cl)c1,-3.7%,u,5.2%,35.5µM*,-20.8%
COc1cccc(-n2c(C)c3c(OC)cccc(=O)c3c2C)c1,-19.1%,u,-25.4%,u,56.2µM*
CCOc1ccc(N(CC(=O)Nc2ccc3c(c2)OCO3)S(=O)(=O)c2ccccc2)cc1,-8.6%,-34.3%,x,-8.7%[59 µM],-20.9%
Cc1[nH]n(-c2ccccc2)c(=O)c1N=Nc1cccc(C(=O)O)c1,-8.2%,u,-7.4%,x,-33.9%
O=C(CSc1ccc2nnc(-c3ccncc3)n2n1)Nc1ccc2c(c1)OCO2,44.6%,-30.3%,x,31.6µM*,-1.6%
COc1ccc(-c2nc3sc(CCNC(=O)C(=O)Nc4ccccc4C#N)c(C)n3n2)cc1,29.4%,0.6%,x,9.8%[59 µM],-2.0%
Cn1c(SCc2n[nH]c(=S)n2-c2ccccc2)nnc1-c1ccccc1,31.5%,17.8µM*,3.7%,8.91µM*,-1.3%
COc1ccc(NS(=O)(=O)c2ccc3c(c2)CCC(=O)N3)cc1,x,-12.9%,x,x,x
CCc1cccc(NC(=O)c2sc3nc[nH]c(=O)c3c2C)c1,27.1%[57 µM],-9.0%,x,-10.4%[59 µM],0.6%
COc1ccc(N2CCN(c3ccc4nnc(CCC(=O)Nc5ccc(C)cc5)n4n3)CC2)cc1,u,u,3.3%,x,44.7µM*
COc1ccc(NC(=O)Cn2c(=O)n(-c3ccc(OC)cc3)c(=O)c3ccc(C(=O)NCc4ccc(C)cc4)cc32)cc1,17.0%,-11.3%,x,5.6%[59 µM],x
CC(=O)c1sc(NCCOc2ccc(C)cc2)nc1C,62.5%,-8.8%,u,50.1µM*,1.9%
O=C(O)c1cc(-c2ccc(/C=N/Nc3ccc(Cl)cc3)o2)ccc1Cl,-2.0%,u,-10.4%,u,-34.3%
CCn1cc(C(=O)NC(=S)Nc2cccc(O)c2)cn1,3.4%,-3.3%,x,11.2µM*,6.2%
CN(C)c1ccc(N2C(=NC(=O)COc3ccccc3)SC3CS(=O)(=O)CC32)cc1 (configuration not stated),-12.7%,u,x,50.1µM*,u
Cc1cc(NC(=O)CSc2ccc3nnc(-c4ccc(F)cc4)n3n2)no1,-1.9%,-8.6%,-0.6%,79.4µM*,-21.3%
CCOC(=O)[C@H](CCc1ccccc1)N[C@@H](C)C(=O)N1C(C(=O)O)C[C@@H]2CCC[C@@H]21 (some centres not stated),66.7%,-4.8%,12.3%,6.1%[12.7 µM],5.6%
CC(CNC(=O)c1ccc2c(c1)nc1n2CCCCC1)c1ccccc1 (configuration not stated),16.7%[57 µM],-17.9%,x,9.8%[59 µM],5.5%
Cc1cc(C)nc(NCC(O)CNc2ccccc2Cl)n1 (configuration not stated),13.8%,56.2µM*,21.4%[11.4 µM],7.08µM*,-32.0%
CC(=O)OC1CC2(C)/C(=N\O)CCC2C2CCc3cc(O)ccc3C12 (configuration not stated),28.3%,-4.3%,x,10.1%,0.4%
O=C(CCN1C(=O)/C(=C/c2ccccc2F)SC1=S)Nc1ccccn1,-0.2%,-21.2%,x,21.7%,u
SMILES,HP1b chromo inh,JMJD2A Tudor inh,L3MBTL1 inh,G9a block,BAZ2B inh
O=C(CC1Oc2ccccc2NC1=O)NCc1ccccc1 (configuration not stated),3.6%,u,0.2%,6.8%,-2.3%
Fc1ccc(Br)cc1C1C=C(c2ccc(Br)cc2)Nc2nnnn21 (configuration not stated),71.7%,4.5%,x,11.2µM*,4.2%
COc1ccc2c(c1)c(=O)oc1c(C)c(OC(C)C(=O)NCC3CCC(C(=O)O)CC3)ccc12 (configuration not stated),28.3%,-14.3%,x,-8.3%[12.7 µM],2.2%
Cc1ccc(NC(=O)c2ccccc2-c2ccccc2C(=O)O)cc1C,45.9%,-5.6%,8.4%,u,u
Clc1ccc(/C=N/N2CCN(Cc3ccccc3Cl)CC2)cc1,-9.8%,44.7µM*,-17.3%,u,35.5µM*
COC(=O)/C=C/C(=O)N1CCN(c2ccccc2C)CC1,16.5%,-19.5%,2.5%,14.1%[59 µM],10.0%
Cc1sc2ncnc(N(C)CCc3ccccn3)c2c1C,17.8µM*,1.41µM*,x,-140.4%[59 µM],25.1µM*
CC(=O)N1CCc2cc(C(=O)CN3CCN(c4cccc(Cl)c4)CC3)ccc21,21.4%,-25.9%,-5.3%,22.4µM*,-11.7%
COc1ccc2c(c1)c(=O)oc1c(C)c(OCc3ccc(C(=O)O)cc3)ccc12,25.6%,50.1µM*,x,u,50.1µM*
Cc1cc2c(s1)c1cnn(Cc3ccc(C(C)(C)C)cc3)c(=O)c1n2C,x,-7.5%,x,x,x
NC(=S)N/N=C/c1ccc(-c2ccc([N+](=O)[O-])cc2)o1,31.7%,-13.0%,-7.9%,22.4µM*,-29.3%
N#Cc1nc(Nc2cccc(-c3ccccc3)c2)nc(NC2CCCC2)n1,x,-13.0%,x,x,x
CCn1cc([N+](=O)[O-])c(C(=O)N2N=C(c3ccc(O)c(OC)c3)CC2c2ccccc2O)n1 (configuration not stated),-21.2%,-27.9%,-0.9%,39.8µM*,-5.8%
CNCCOc1ccccc1OC(C)C,-24.7%,2.24µM*,3.3%,17.8µM*,u
COc1cc(C(=O)N2C(=O)CCC2=O)cc(OC)c1OC,63.6%,-12.9%,-1.3%,35.5µM*,u
COc1ccc(N2CCN(c3ncnc4scc(-c5ccccc5)c34)CC2)cc1,u,25.1µM*,x,7.94µM*,14.1µM*
Cn1cc(C(=O)NCc2ccccc2)c(=O)c2cc(S(=O)(=O)N3CCOCC3)ccc21,17.6%,u,x,1.5%[59 µM],x
C=CCn1c(O)c(N=NC(=S)Nc2ccc(OC)c(Cl)c2)c2ccccc21,u,u,-24.5%,35.5µM*,7.94µM*
COc1ccc(S(=O)(=O)Nc2ccccc2C(=O)NCc2cccnc2)cc1OC,20.6%,-7.4%,x,6.0%,0.4%
CC(=O)c1ccc(NC(=S)Nc2ccc(N3CCOCC3)cc2)cc1,-17.0%,-5.8%,-19.3%,44.7µM*,-26.8%
c1ccc(-c2nc(NCCCn3ccnc3)c3oc4ccccc4c3n2)cc1,-19.6%,u,-8.6%,17.8µM*,44.7µM*
Cc1ccc(C(=O)N/C(=C/c2ccco2)C(=O)Nc2cccc(C)c2)cc1,u,u,x,u,-34.5%

# High-throughput results deposited in PubChem BioAssay by National Center for Advancing Translational Sciences (NCATS).
